Screening data: PubChem BioAssay, National Center for Advancing Translational Sciences (NCATS)
This is a sample that favours compounds with a hit; in the whole collection about 7.9% have one here.
FMDV antiviral – High Throughput Screening for Foot and Mouth Disease Virus Antivirals; Potency, µM (top dose mostly 57.9 µM), for inactives: at the highest dose activity change, negative = inhibition, actives largely listed as inhibitors; actives 1.2% (n = 410,000); FMDV antiviral cell-based qHTS; calls by dose curve; tested in HEK293T cells; note: read-out not given here; potency is the fitted concentration of half-maximal effect; nearly all actives have a fitted effect of over 45% in size
Lassa entry inh – qHTS for Inhibitors of binding or entry into cells for Lassa Virus; actives 1.2% (n = 300,000); Lassa virus pseudotype entry inhibition, cell reporter; Potency, µM (highest dose often 37.9 µM), without a hit: at the highest dose activity change, negative = inhibition, hits mostly inhibitors; AID 540256, 2011; calls by dose curve; tested in HEK293 cells; note: potency is the fitted concentration of half-maximal effect; nearly all actives have a fitted effect of over 50% in size
HCMV antiviral – qHTS Assay for inhibitors of the human cytomegalovirus (HCMV); HFF cells, HCMV-luciferase reporter, 72 h; hits give low values; activity change, negative = inhibition, % at 57.5 µM; actives 4.5% (n = 410,000); AID 1259415, 2018; in the data active = activity change below about -60%; inconclusive = no clear call, values can overlap the other calls; inactive = above about -39%
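Screen run at 2 compound doses on HFFs infected with reporter HCMV, MOI 1 PFU/cell. Luciferase activity from cell lysates at 72 h post infection gave inhibition relative to buffer-only and Salinomycin wells.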
MARV entry inh – qHTS for inhibitors of binding or entry into cells for Marburg Virus; Potency, µM (top dose mostly 37.8 µM), inactives show at the top dose activity change, negative = inhibition, most hits filed as inhibitors; actives 1.8% (n = 300,000); AID 540276, 2011; Marburg virus pseudotyped entry inhibition, cell reporter; calls by dose curve; tested in HEK293 cells; note: potency is the fitted concentration of half-maximal effect
HCV inhibitor – qHTS Assay for Inhibitors of Hepatitis C Virus (HCV); actives 3.4% (n = 340,000); Huh7.5.1 HCVcc-Cre infection, luciferase reporter, 44 h; AID 651820, 2012; Potency, µM (titrated, usually from 41.8 µM), for the others: at the top dose activity change, negative = inhibition, usual class: inhibitors; active = well fitted inhibition curve with a large enough effect; inconclusive = small, poorly fitted or top-dose-only effect, or another doubt; inactive = no such curve, though single readings can be large or run the other way; note: potency is the fitted concentration of half-maximal effect
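Antiviral activity was scored by luciferase reporter output from cells infected with HCVcc-Cre (~0.5 moi) in presence of compound, 44 h infection period, cells seeded 1,000/well 4 h prior.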
* = called active by the depositor; ? = inconclusive; . = no result given; ! = a repeat was not active; [ ] = dose if it differs, or a comment. % is set by controls: 0 for no effect and ±100 for the full control effect.

SMILES	FMDV antiviral	Lassa entry inh	HCMV antiviral	MARV entry inh	HCV inhibitor
CCNc1ncc2nc(CCc3ccccc3)c(=O)n(CCOC)c2n1	14.4%	.	.	.	.
COc1cccc(CNCCCSc2nnnn2C)c1OC	-5.1%	12.0%[46.1 µM]	14.9	8.6%[46.1 µM]	.
C=CCN1C(=O)[C@]2(O[C@H](C)CC3=CCCC32)c2c(Br)cccc21 (stereo not given in full)	.	?	.	2.0%[14.2 µM]	.
COc1ccc(N(Cc2ccccc2)C(=O)CSc2nnc(Cn3nnc4ccccc43)o2)cc1	?	?	-22.7	?	14.1µM*
CCOC(=O)c1c(NC(=O)CCCOc2ccccc2C)sc2c1CCC(C)C2 (stereo not given)	-19.8%	-3.9%[46.1 µM]	-0.4	.	.
CCC1=Nc2cc(C(=O)NC3CCCC3)ccc2Sc2ccc(Cl)cc21	-22.9%	?	-70.5*	?	.
COC(=O)CNC(=O)CSc1nc2sc(-c3ccccc3)cc2c(=O)n1-c1ccccc1	-20.1%	.	-20.1	.	-2.8%
COc1ccc(CNC(=O)CNC(C)c2ccc(F)cc2)cc1 (stereo not given)	-17.0%	.	12.5	.	8.4%
c1ccc2sc(-c3cc4c(c(OC5CCOC5)c3)OCCN(Cc3cccn3-c3nccs3)C4)nc2c1 (stereo not given)	-7.0%	.	.	.	.
CC(Cc1ccccc1)NC(=O)CC(c1ccccc1)c1ccccc1O (stereo not given)	-29.2%	5.62µM*	-21.0	?	?
CC(C)Oc1ccc(C(=O)Nc2ccc3c(c2)CCCN3C(=O)c2cccs2)cc1	22.4µM*	?	-89.3*	.	.
COc1ccc(NC(=O)c2sc3nc(C)c(C(=O)Nc4ccc(C)cc4C)c(-c4sccc4C)c3c2N)cc1	-2.6%	4.2%[46.1 µM]	-19.7	?	.
CC(C)Cn1c(N)c(C(=O)COC(=O)c2cc(C(F)(F)F)nc3ccccc23)c(=O)n(C)c1=O	28.2µM*	-14.5%	-3.2	28.9%	?
CCCCNC(=O)CSc1nc2ccccc2c(=O)n1Cc1ccc2c(c1)OCO2	9.5%	?	-11.3	-24.2%	?
CCCc1cc(NCc2ccccn2)n2c(nc3ccccc32)c1C#N	-27.5%	-9.1%	19.2	-27.2%	12.6µM*
CCCN(CC(=O)Nc1ccccc1OC)C(=O)Cn1[nH]c(=O)c2ccccc2c1=O	-15.4%	.	-3.6	.	-23.6%
Cc1ccc(-c2csc3nc(C)n(N)c(=O)c23)cc1	5.8%	.	-86.0*	.	6.9%
COc1cc(C(=O)Oc2ccccc2/C=N/NC(=O)c2ccc(C)cc2)cc(OC)c1OC	20.9%	8.91µM*	-98.9*	?	7.94µM*
COc1ccc(CNCC(O)(c2ccc(Cl)cc2)c2ccc(Cl)cc2)cc1OC	?	?	17.7	?	12.6µM*
COc1ccc(C2c3c(ncn(CCN4CCOCC4)c3=N)Oc3ccc4ccccc4c32)cc1OC (stereo not given)	?	?	-11.1	10.3µM*	?
O=C(Nc1ccc(Oc2ncccn2)cc1)c1ccco1	14.5%	7.6%	47.8	9.3%	6.8%
Nc1nonc1-c1nc2cnccc2n1C1CCCCC1	.	-15.1%	.	.	.
NC(=O)c1ccc(NC(=O)C#Cc2ccccc2)cc1	-5.8%	2.24µM*	-102.8*	4.47µM*	?
CC(=O)c1ccc2c(c1)N(CCCN(C)C)c1ccccc1S2	-26.1%	.	8.9	.	?
CCCN(C(=O)COC(=O)COc1c(C)cccc1C)c1c(N)n(Cc2ccccc2)c(=O)[nH]c1=O	-24.0%	-12.0%	-37.7	12.0%	-28.7%
SMILES	FMDV antiviral	Lassa entry inh	HCMV antiviral	MARV entry inh	HCV inhibitor
COc1ccc(-n2c(Cn3nnc4ccccc43)nnc2SCC(=O)O)cc1	8.9%	-1.7%	-9.0	24.2%	12.4%
Cc1ccc(C)c(Cn2c(=O)n(-c3ccccc3)c(=O)c3c4c(sc32)CCCC4)c1	7.5%	?	3.8	-2.4%[46.1 µM]	.
CC(C)(C)c1ccc(C(O)CCCN2CCC(C(O)(c3ccccc3)c3ccccc3)CC2)cc1 (stereo not given)	?	2.91µM*!	-23.8	2.24µM*!	1.7%[8.37 µM]
CC(C)c1nnc(NC(=O)c2nc(S(=O)(=O)Cc3ccccc3)ncc2Cl)s1	4.47µM*	?	-110.4*	?	?
O=C1C=C(O)C[C@H](c2cccs2)C1	.	.	.	20.6%	.
O=C(COC(=O)c1cccc(S(=O)(=O)N2CCc3ccccc32)c1)NCc1ccco1	1.5%	0.9%	-96.0*	5.2%[46.1 µM]	15.1%
CCCC(C)C(=O)Nc1cc([N+](=O)[O-])ccc1Cl (stereo not given)	0.0%	3.6%[46.1 µM]	?	5.3%[46.1 µM]	-20.1%
Cc1ccc(C)c2c1[nH]c1ccc([N+](=O)[O-])cc12	-12.2%	?	-30.0	-16.5%	10µM*
CCOc1ccc(/C=C/c2c([N+](=O)[O-])c(=O)n(C)c(=O)n2C)cc1	-29.3%	?	-75.4*	?	9.6%
COc1ccc(Br)cc1/C=N/NC(=O)c1cc(OC)c(OC)c(OC)c1	-28.6%	?	?	?	?
CCN(Cc1ccccc1)c1ncnc2c1nnn2C	0.0%	-18.8%[46.1 µM]	1.5	.	.
COc1ccc(NC(=O)c2cccc(Cn3cc(Br)c([N+](=O)[O-])n3)c2)c(C)c1	-13.0%	.	-18.2	.	10µM*
CCCOc1ccccc1C(=O)N1CCCCC1CCN1CCCCC1 (stereo not given)	3.3%	5.7%[46.1 µM]	-69.6*	?	.
COc1ccc(/C=N\NC(=O)c2cc(O)c(O)c(O)c2)cc1COc1ccc(C(=O)OCC(C)C)cc1	13.0%	.	0.4	.	5.62µM*
CCc1ccccc1N(C)S(=O)(=O)c1cc(-c2cc(C)no2)ccc1OC	-17.3%	.	-32.7	.	14.1µM*
COC1=C(N)C(=O)c2nc(-c3nc(C(=O)O)c(C)c(-c4ccc(OC)c(OC)c4O)c3N)ccc2C1=O	3.98µM*	0.082µM*	.	0.058µM*	0.316µM*
CCc1cccc(CC)c1NC(=O)/C(C#N)=C/c1ccccc1C(F)(F)F	25.1µM*	?	-103.1*	?	11.2µM*
Cc1ccc(S(=O)(=O)Nc2c(C)nn(C)c2C)cc1	.	-23.0%	3.1	-10.4%	-20.0%
CC(C)(C)OC(=O)N1CCN(C(=O)c2[nH]cnc2C(=O)N[C@@H](Cc2ccccc2)C(=O)OCc2ccccc2)CC1	-17.4%	.	?	.	13.1%
COC(=O)c1ccc2nc(NC(=O)C(C)C)sc2c1	7.2%	?	62.0	?	-20.0%
Cc1cc(C(=O)CSc2nnc(-c3cccc(F)c3)n2N)c(C)n1Cc1ccc2c(c1)OCO2	?	-26.7%	-83.5*	?	12.6µM*
CSc1ncccc1C(=O)NCC1Cc2cc(-c3cnccn3)cc(Cl)c2O1 (stereo not given)	11.8%	.	.	.	.
Oc1ccccc1N=Cc1sc2ccccc2c1Cl	8.3%	-27.9%	-76.0*	?	-26.2%
COc1ccc(S(=O)(=O)Nc2ccc(O)c(Sc3ncn[nH]3)c2)cc1	.	2.9%	17.3	5.6%	-11.5%
COc1ccc(CN2C(=O)C(CC(=O)NCCc3ccccn3)CC(C(=O)N3CCOCC3)=C2C)cc1 (stereo not given)	-11.8%	.	0.3	.	.
CCN(C(=O)COC(=O)c1c(C)c(-c2ccccc2)nc2ccccc12)C1CCS(=O)(=O)C1 (stereo not given)	-24.5%	.	3.1	.	12.6µM*
